Screening data from PubChem.
An excerpt weighted towards active compounds, which were near 2.5% of everything screened.
HSF1 activator: HSF-1 activators, primary screen, NIH3T3-HGL cells, MG132 stress, luminescence, single point. NIH3T3-HGL HSF-1 luciferase reporter, 8 h; 100% = twice DMSO control signal. 300,000 compounds, 1.7% hits. activation, % at 9 µM;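 active = mean replicate activation of at least 50% with a set share of replicates each reaching 50%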
aDG glyco up: activators of alpha-DG glycosylation, primary screen, uHTS, Pro5-aDG cells, AlphaScreen. activation, % at 10 µM. AID 624168, 2012. alpha-DG glycosylation AlphaScreen (IIH6); 0% Pro5, 100% B10-LARGE cell signal. 360,000 compounds, 0.22% hits;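 active = activation of at least 8% versus controls, or a plate z-score of at least 8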;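 note: Pro5 are CHO cells carrying HIG-tagged alpha-DG that lacks glycosylation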
GC-A act: GC-A stimulated cGMP production enhancers – HEK293 GC-A cells, cGMP TR-FRET, EC30 ANP, primary screen; 0% at EC30 ANP, 100% saturating ANP; activation, % at 10 µM; 370,000 compounds, 0.14% hits; AID 1671463, 2021; in the data active = activation above about 40%
DYRK1A inh: rat Dyrk1A kinase inhibitors, primary screen, biochemical, single point, plate reader | inhibition, % at 12.5 µM | Dual specificity tyrosine-phosphorylation-regulated kinase 1A (Rattus norvegicus), Q63470 | AID 504441, 2011 | 310,000 compounds, 0.43% hits | ADP-Glo luminescence, NFATc1 peptide; in the data active = inhibition above about 50%
HSF1 inhib: HSF1 inhibitors in luciferase reporter cells, primary screen, cell-based, NIH3T3, luminescence. 300,000 compounds, 0.77% hits. activity change, negative = inhibition, % at 7.5 µM (by protocol). NIH3T3-HGL HSE-luciferase, MG132-induced, luminescence 8 h; active compounds read low;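 active = more than half of replicate wells show activity change below -50%, luminescence cut by over half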;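 note: luciferase reports HSF-1 transcriptional activity via heat shock element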
NPR2 activator: human GC-B receptor activators, primary screen, HEK293 GC-B cells, cGMP TR-FRET, EC30 CNP. activation, % at 10 µM. 0% at EC30 CNP, 100% saturating CNP. Atrial natriuretic peptide receptor 2 (Homo sapiens), P20594. 370,000 compounds, 0.11% hits;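 active = activation at 10 µM reaching about 35% in either raw or pattern-adjusted values, limit read from the data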
Target sequence (P20594 whole entry, looked up): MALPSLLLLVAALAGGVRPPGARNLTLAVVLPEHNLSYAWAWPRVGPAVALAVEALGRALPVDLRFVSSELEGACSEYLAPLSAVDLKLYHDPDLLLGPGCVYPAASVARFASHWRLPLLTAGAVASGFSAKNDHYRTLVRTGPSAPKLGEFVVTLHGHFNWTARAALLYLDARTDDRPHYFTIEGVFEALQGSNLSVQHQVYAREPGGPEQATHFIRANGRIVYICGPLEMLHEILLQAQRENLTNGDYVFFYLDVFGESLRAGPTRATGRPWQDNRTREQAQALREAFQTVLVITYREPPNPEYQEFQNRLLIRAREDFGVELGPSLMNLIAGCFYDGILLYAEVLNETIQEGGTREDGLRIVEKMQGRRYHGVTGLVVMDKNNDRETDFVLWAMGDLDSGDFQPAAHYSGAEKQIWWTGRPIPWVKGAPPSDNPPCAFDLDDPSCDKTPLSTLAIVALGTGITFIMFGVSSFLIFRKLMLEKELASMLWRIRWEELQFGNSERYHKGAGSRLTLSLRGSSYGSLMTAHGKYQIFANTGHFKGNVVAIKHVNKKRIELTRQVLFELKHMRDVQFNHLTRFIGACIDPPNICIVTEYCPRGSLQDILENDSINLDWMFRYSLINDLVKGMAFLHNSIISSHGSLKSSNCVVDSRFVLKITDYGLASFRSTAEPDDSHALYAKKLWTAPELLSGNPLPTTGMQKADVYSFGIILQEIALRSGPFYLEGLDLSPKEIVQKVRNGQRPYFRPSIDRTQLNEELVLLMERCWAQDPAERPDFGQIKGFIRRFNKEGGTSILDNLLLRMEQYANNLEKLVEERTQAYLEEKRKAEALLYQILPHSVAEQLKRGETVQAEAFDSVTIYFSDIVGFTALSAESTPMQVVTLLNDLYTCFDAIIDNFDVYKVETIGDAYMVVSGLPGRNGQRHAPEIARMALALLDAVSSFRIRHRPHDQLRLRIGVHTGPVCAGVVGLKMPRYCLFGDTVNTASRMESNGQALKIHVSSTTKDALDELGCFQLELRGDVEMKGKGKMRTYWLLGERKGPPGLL
Hits are given with their value.

CCOc1ccc(NC(=O)COC(=O)C2COc3ccccc3O2)cc1 (stereo unspecified) was read as aDG glyco up inactive, GC-A act inactive and NPR2 activator inactive.
`O=C(Nc1ccc(N=Nc2ccccc2)cc1)c1ccccc1Cl` gave HSF1 activator 72, aDG glyco up inactive, GC-A act inactive, DYRK1A inh inactive, HSF1 inhib inactive and NPR2 activator inactive.
O=C(CCC1CCCCC1)Nc1ccccc1-c1ccccc1 was read as HSF1 activator inactive, aDG glyco up inactive, GC-A act inactive, DYRK1A inh inactive, HSF1 inhib inactive and NPR2 activator inactive.
ClC(Cl)(Cl)c1nc2ccccc2n2nncc12 was read as HSF1 activator 208.2, aDG glyco up inactive, GC-A act inactive, DYRK1A inh inactive, HSF1 inhib inactive and NPR2 activator inactive.
Screening Cc1cc2sc3ccc(C#CC4(O)CCCCC4)cc3c(=O)c2cc1C returned HSF1 activator inactive, aDG glyco up inactive, GC-A act inactive, DYRK1A inh inactive, HSF1 inhib -90.3 and NPR2 activator inactive.
CCOC(=O)c1ccc(NC(=S)N2CCCC(C)C2)cc1 (stereo unspecified) was read as HSF1 activator 62, aDG glyco up inactive, GC-A act inactive, DYRK1A inh inactive, HSF1 inhib inactive and NPR2 activator inactive.
Cc1ccc(S(=O)(=O)N2CCCCC2)cc1NC(=O)c1ccc2c(c1)OCO2 was read as HSF1 activator 69, aDG glyco up inactive, GC-A act inactive, DYRK1A inh inactive, HSF1 inhib inactive and NPR2 activator inactive.
For CN1CCSc2ccc(C(=O)Nc3cc(F)ccc3F)cc21 the results were HSF1 activator 76.0, aDG glyco up inactive, GC-A act inactive, DYRK1A inh inactive, HSF1 inhib inactive and NPR2 activator inactive.
`O=C(NCc1cccs1)c1ccccc1[N+](=O)[O-]` gave HSF1 activator inactive, aDG glyco up inactive, GC-A act inactive, DYRK1A inh inactive, HSF1 inhib -69.6 and NPR2 activator inactive.
COc1nc(NC(C)C)nc(N(C#N)CN2C(=O)c3ccccc3S2(=O)=O)n1 was read as HSF1 activator inactive, aDG glyco up inactive, GC-A act inactive, DYRK1A inh inactive, HSF1 inhib inactive and NPR2 activator inactive.
For CCCCNC(=S)Nc1ccc(OC)nc1 the results were HSF1 activator 65, aDG glyco up inactive, GC-A act inactive, DYRK1A inh inactive, HSF1 inhib inactive and NPR2 activator inactive.
O=C(NCc1cccnc1)c1ccc([N+](=O)[O-])o1 was read as HSF1 activator 70, aDG glyco up inactive, GC-A act inactive, DYRK1A inh inactive, HSF1 inhib inactive and NPR2 activator inactive.
`O=C(NCc1nc(-c2ccc(Cl)cc2)no1)c1ccco1` gave HSF1 activator 55.8, aDG glyco up inactive, GC-A act inactive, DYRK1A inh inactive, HSF1 inhib inactive and NPR2 activator inactive.
Screening CC(C)C(C)NC(=O)CN1C(=O)NC(C)(c2ccc3ccccc3c2)C1=O (stereo unspecified) returned HSF1 activator inactive, aDG glyco up inactive, GC-A act inactive, HSF1 inhib inactive and NPR2 activator inactive.
CCOC(=O)CSc1nc2c(sc(=S)n2Cc2ccco2)c(=O)n1-c1ccc(F)cc1 was read as HSF1 activator 80, aDG glyco up inactive, GC-A act inactive, DYRK1A inh inactive, HSF1 inhib inactive and NPR2 activator inactive.
`Cc1cccc(S(=O)(=O)c2c(N)n(/N=C/c3ccccc3)c3nc4ccccc4nc23)c1` gave HSF1 activator inactive, aDG glyco up inactive, GC-A act inactive, DYRK1A inh inactive, HSF1 inhib inactive and NPR2 activator inactive.
Screening COC(=O)c1ccc(CN2CCN(C3CCCC3)C(CCO)C2)cc1 (stereo unspecified) returned HSF1 activator inactive, aDG glyco up inactive, GC-A act inactive, DYRK1A inh inactive, HSF1 inhib inactive and NPR2 activator inactive.
Screening O=[N+]([O-])c1ncccc1OCCOc1ccc(Cl)cc1Cl returned GC-A act 47 and NPR2 activator inactive.
For Cc1nnc(SCC(=O)Nc2nsc(-c3ccc(C(C)(C)C)cc3)n2)s1 the results were HSF1 activator 51, aDG glyco up inactive, GC-A act inactive, DYRK1A inh inactive, HSF1 inhib inactive and NPR2 activator inactive.
Screening NS(=O)(=O)c1ccc(NC2=CC(=O)C(=O)c3ccccc32)cc1 returned HSF1 activator inactive, aDG glyco up inactive, GC-A act inactive, DYRK1A inh inactive, HSF1 inhib -70.0 and NPR2 activator inactive.
`CCC(CC)c1nnc(NC(=O)CCc2ccccc2OC)s1` gave HSF1 activator inactive, aDG glyco up inactive, GC-A act inactive, DYRK1A inh inactive, HSF1 inhib inactive and NPR2 activator inactive.
For Cc1ccc(NC(=O)c2cc3cccc([N+](=O)[O-])c3[nH]2)cc1 the results were HSF1 activator 164.5, aDG glyco up inactive, GC-A act inactive, DYRK1A inh inactive, HSF1 inhib inactive and NPR2 activator inactive.
CC(=O)N(CCC(c1ccccc1)c1ccco1)Cc1cccs1 (stereo unspecified) was read as HSF1 activator inactive, aDG glyco up inactive, GC-A act inactive, DYRK1A inh inactive, HSF1 inhib inactive and NPR2 activator inactive.
COc1ccc(OC)c(S(=O)(=O)N2CCCCC2C(=O)N2CCN(Cc3ccc(F)cc3)CC2)c1 (stereo unspecified) was read as GC-A act inactive and NPR2 activator inactive.
For Cc1ccc(-n2ncc3c(NCc4ccco4)ncnc32)c(C)c1 the results were aDG glyco up inactive, GC-A act inactive, DYRK1A inh inactive and NPR2 activator inactive.
For O=c1cc(CSc2ccc(Cl)cc2)nc(-c2ccccn2)[nH]1 the results were HSF1 activator 136, aDG glyco up inactive, GC-A act inactive, DYRK1A inh inactive, HSF1 inhib inactive and NPR2 activator inactive.
`Cc1ccc(OCCn2ncc3ccccc3c2=O)c(C)c1` gave HSF1 activator inactive, aDG glyco up inactive, GC-A act inactive, DYRK1A inh inactive, HSF1 inhib inactive and NPR2 activator inactive.
CCOc1ccc(S(=O)(=O)N2CCOCC2)cc1NC(=O)CN1C(=O)NC2(CCCC2)C1=O was read as HSF1 activator inactive, aDG glyco up inactive, GC-A act inactive, DYRK1A inh inactive, HSF1 inhib inactive and NPR2 activator inactive.
